AmpC no deterg = inhibitors of E. coli AmpC beta-lactamase without detergent. P00811. AmpC nitrocefin hydrolysis, absorbance 480 nm, 0.0001% Triton. Potency, µM (top dose mostly 57.1 µM), for inactives: at the highest dose activity change, negative = inhibition, hits mostly inhibitors. hit rate 0.52% among 330,000;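 note: plate controls were no compound for no effect and no enzyme for full effect; nearly all actives have a fitted effect of over 20% in size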
Target sequence (P00811 whole entry, looked up): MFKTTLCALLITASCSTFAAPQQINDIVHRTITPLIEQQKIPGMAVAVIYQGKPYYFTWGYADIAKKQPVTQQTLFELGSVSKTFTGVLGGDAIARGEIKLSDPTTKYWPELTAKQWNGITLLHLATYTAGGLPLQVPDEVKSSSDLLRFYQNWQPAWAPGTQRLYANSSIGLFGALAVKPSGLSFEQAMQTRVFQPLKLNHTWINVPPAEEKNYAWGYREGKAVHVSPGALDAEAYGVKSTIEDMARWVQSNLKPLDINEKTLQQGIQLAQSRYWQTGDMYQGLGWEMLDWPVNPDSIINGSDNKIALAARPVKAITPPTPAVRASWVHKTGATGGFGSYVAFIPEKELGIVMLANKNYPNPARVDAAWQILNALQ
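20 mM phosphate pH 7.0 + 0.01% (detergent screen) or 0.0001% Triton X-100; 5.3 nM AmpC reagent; cpd preinc 15 min RT; nitrocefin (800 uM stock) to start; A480 q20 s × 4 min; Activity was normalised to no-enzyme and no-compound control wells.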
AmpC detergent = inhibitors of E. coli AmpC beta-lactamase with detergent. Potency, µM (highest dose often 114 µM), for inactives: at the highest dose activity change, negative = inhibition, most hits filed as inhibitors. AmpC hydrolysis of nitrocefin, absorbance 480 nm, 0.01% Triton. hit rate 0.041% among 370,000. P00811. AID 485294;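 note: 0% = no-compound wells and -100% = no-enzyme wells; nearly all actives have a fitted effect of over 25% in size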
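AmpC (5.3 nM in the dispensed reagent) in 20 mM phosphate pH 7.0 with 0.01% (detergent screen) or 0.0001% Triton X-100 was preincubated with compounds for 15 min at room temperature. Nitrocefin was then added from an 800 uM solution, and hydrolysis was followed at 480 nm.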
MARV entry inh = inhibitors of Marburg virus binding or cell entry; Marburg virus pseudotyped entry inhibition, cell reporter; Potency, µM (top dose mostly 37.8 µM), for inactives: at the highest dose activity change, negative = inhibition, actives largely listed as inhibitors; hit rate 1.8% among 300,000; calls by dose curve; tested in HEK293 cells
Lassa entry inh = inhibitors of Lassa virus binding or cell entry | Potency, µM (titrated, usually from 37.9 µM), inactives show at the highest dose activity change, negative = inhibition, actives largely listed as inhibitors | AID 540256 | hit rate 1.2% among 300,000 | Lassa virus pseudotype entry inhibition, cell reporter; calls by dose curve; tested in HEK293 cells; note: nearly all actives have a fitted effect of over 50% in size
AMA1 RON2 block = disrupts binding of P. falciparum AMA1 to RON2. Potency, µM (series often up to 58.2 µM), for inactives: top-dose activity change, negative = inhibition, hits mostly inhibitors. hit rate 0.2% among 360,000. AID 720542. AlphaScreen AMA1-biotinylated RON2 peptide binding;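 note: 0% = vehicle wells and -100% = peptide control; nearly all actives have a fitted effect of over 45% in size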
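AMA1 (3D7) with his tag at 25 nM final met compounds first, then biotinylated RON2 peptide at 25 nM; detection used donor plus acceptor beads, 10 µg/mL apiece, read by AlphaScreen after 30 min at room temperature.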
Starred values were filed as active, the others as inactive; ! = not confirmed by another sample; [ ] = another dose, or the depositor's remark. Compounds with a hit are over-represented: about 2.3% of the library has one in this group of screens. Unless noted, calls come from the whole dose curve; as a rule, active = well fitted curve in the direction sought with a large enough effect; inconclusive = small, poorly fitted or top-dose-only effect, or another doubt; inactive = no such curve, though single readings can be large; an effect the other way counts as inactive or inconclusive. Unless noted, % is set by controls: 0 for no effect and ±100 for the full control effect; potency is the fitted concentration of half-maximal effect.

Results for CCn1c(=O)n(CC2CCC(C(=O)NC(C)C)CC2)c(=O)c2sccc21 (stereo not given) ?
AmpC detergent: 16%; Lassa entry inh: 1%[46.1 µM]

How did CCn1c2ccccc2c2cc(/C=N/NC(=O)c3ccccc3)ccc21 do in these assays?
AmpC no deterg: -43%; AmpC detergent: -5%; MARV entry inh: 12µM*; Lassa entry inh: inconclusive; AMA1 RON2 block: -11%

What do the screens show for `Cc1nc(N=Nc2cc(S(=O)(=O)O)c3cc([N+](=O)[O-])cc(S(=O)(=O)O)c3c2)c(COP(=O)(O)O)c(C=O)c1O`?
MARV entry inh: 20µM*; Lassa entry inh: inconclusive

How did Cc1cccc(C)c1NC(=O)[C@H]1CCCCN1C do in these assays?
MARV entry inh: 10%

How did c1ccc(-c2nnc(-c3ccccn3)nn2)nc1 do in these assays?
AMA1 RON2 block: -70%

What do the screens show for `COc1ccc(-n2ccc(=O)c(C(=O)Nc3ccc(S(=O)(=O)Nc4nccs4)cc3)n2)cc1`?
AmpC no deterg: -30%; AmpC detergent: 50µM*; AMA1 RON2 block: 3%

How did O=C1/C(=C/c2ccc(N3CCOCC3)o2)SC(=Nc2ccccc2)N1CCc1c[nH]c2ccccc12 do in these assays?
AmpC no deterg: 22%; AmpC detergent: 7%; MARV entry inh: inconclusive; Lassa entry inh: 7.1µM*; AMA1 RON2 block: -23%

Results for O=C(NC1CCCCC1)C(c1ccc2ncccc2c1)N(Cc1ccccc1)C(=O)c1cccs1 (stereo not given) ?
AmpC no deterg: 18%; AmpC detergent: -6%; MARV entry inh: 5.8µM*; Lassa entry inh: -15%; AMA1 RON2 block: -1%

Results for Cc1ccc(-c2cc(C(=O)N/N=C/c3c(C)nn(-c4ccccc4)c3C)n[nH]2)s1 ?
AmpC no deterg: 103%; AmpC detergent: -8%; MARV entry inh: inconclusive; Lassa entry inh: 8.2µM*; AMA1 RON2 block: 12%

Results for CCc1ccc(C2c3c(-c4cc(C)ccc4O)n[nH]c3C(=O)N2Cc2cccnc2)cc1 (stereo not given) ?
AmpC detergent: 15%; MARV entry inh: 13µM*; Lassa entry inh: inconclusive

What do the screens show for `CCOC(=O)c1c(C)[nH]c(C(=O)COC(=O)CCSc2ccccc2)c1C`?
AmpC no deterg: -32%; AmpC detergent: -5%; MARV entry inh: inconclusive; Lassa entry inh: 13%; AMA1 RON2 block: 4%

What do the screens show for `CC(=O)c1ccc(N2C(=O)Nc3ccccc3S2(=O)=O)cc1`?
AmpC detergent: 4%; Lassa entry inh: 26%[46.1 µM]

Results for Cc1c(C(=O)NCc2cccc(Cl)c2)sc2ncnc(N(C)C3CCCCC3)c12 ?
AmpC detergent: 7%; Lassa entry inh: -4%[46.1 µM]

How did COc1cccc(NC(=O)C2CCN(S(=O)(=O)c3c(C)noc3/C=C/c3cccs3)CC2)c1 do in these assays?
AmpC detergent: 2%; MARV entry inh: inconclusive; Lassa entry inh: -17%[46.1 µM]

What do the screens show for `CC(C)NC(=O)N1CCN(S(=O)(=O)c2ccc3c(ccn3C)c2)CC1`?
AmpC detergent: 1%; Lassa entry inh: 5%[46.1 µM]

What do the screens show for `Cc1ccc(CNC(=O)COC(=O)c2cc3c(s2)CCC(C)C3)cc1` (stereo not given)?
AmpC no deterg: -18%; AmpC detergent: 1%; MARV entry inh: inconclusive; Lassa entry inh: 7.9µM*; AMA1 RON2 block: 11%

How did CNc1ccc(C=C2C=Cc3ccccc32)cc1 do in these assays?
MARV entry inh: inconclusive; Lassa entry inh: inconclusive; AMA1 RON2 block: 25µM*

Results for CCCCCCN1CCN(C2CN(Cc3ccc(F)cc3)S(=O)(=O)C2)CC1 (stereo not given) ?
Lassa entry inh: -2%[46.1 µM]; AMA1 RON2 block: 3%

How did O=C1c2ccccc2-c2nc3ccccc3nc21 do in these assays?
AmpC no deterg: -14%; AmpC detergent: -6%; MARV entry inh: -4%; Lassa entry inh: 26%; AMA1 RON2 block: 4%

Results for C=C(C#Cc1ccc(OC)cc1)CCN1C=C(C(=O)OCC)C(c2ccccc2)NC1=O (stereo not given) ?
MARV entry inh: 6%[14.2 µM]; Lassa entry inh: inconclusive

What do the screens show for `CCc1ccccc1Nc1nc(N)nc(COC(=O)CCC(=O)c2ccc(F)cc2)n1`?
AmpC no deterg: 15%; AmpC detergent: 2%; MARV entry inh: inconclusive; Lassa entry inh: 10µM*; AMA1 RON2 block: 27%

How did CCOC(=O)c1c(NC(=O)c2ccc(-n3cnnn3)cc2)sc2c1CCCC2 do in these assays?
AmpC no deterg: -33%; AmpC detergent: -12%; MARV entry inh: inconclusive; Lassa entry inh: 16µM*; AMA1 RON2 block: 20%

Results for COc1cc(NC(=O)c2cccs2)c(C(=O)OCC(=O)c2cc(C)n(-c3ccccc3)c2C)cc1OC ?
AmpC no deterg: -21%; AmpC detergent: -3%; MARV entry inh: 3.5µM*; Lassa entry inh: inconclusive; AMA1 RON2 block: -8%[11.6 µM]

What do the screens show for `CCOc1ccc(-n2nc(CO)c(C(=O)NCc3ccccn3)n2)cc1`?
AmpC detergent: 16%; MARV entry inh: 7%[46.1 µM]; Lassa entry inh: 2%[46.1 µM]

Results for O=C(COCc1cc(-c2cccs2)on1)Nc1cccc(Cl)c1Cl ?
AmpC detergent: 19%; Lassa entry inh: 13%[46.1 µM]

How did CCOC(=O)COc1ccc2ccccc2c1/C=C/[N+](=O)[O-] do in these assays?
AmpC no deterg: -27%; AmpC detergent: -2%; MARV entry inh: 4.5µM*; Lassa entry inh: inconclusive; AMA1 RON2 block: -6%

How did CCOC(=O)c1ccc2c(c1)N(Cc1cccc([N+](=O)[O-])c1)C(=O)c1ccccc1S2 do in these assays?
AmpC detergent: 5%; Lassa entry inh: -11%[46.1 µM]

What do the screens show for `CCOc1ccc(NC(=S)NC(=O)/C=C/c2ccc(OC)c(OC)c2)c([N+](=O)[O-])c1`?
AmpC no deterg: -37%; AmpC detergent: 11%; MARV entry inh: 15µM*; Lassa entry inh: inconclusive; AMA1 RON2 block: -5%

Results for CON(c1nc(Cl)nc(N(C)C)n1)S(=O)(=O)c1ccccc1Cl ?
AmpC no deterg: -9%; AmpC detergent: -11%; MARV entry inh: -1%; Lassa entry inh: 13µM*; AMA1 RON2 block: -1%

What do the screens show for `CCN(CC)S(=O)(=O)c1ccc2[nH]cc(C(=O)NCCC3=CCCCC3)c(=O)c2c1`?
AmpC no deterg: -6%; AmpC detergent: -4%; MARV entry inh: 11µM*; Lassa entry inh: 1.3µM*; AMA1 RON2 block: -1%

How did CCCCSc1ncnc2c1ncn2C1CCCCO1 (stereo not given) do in these assays?
MARV entry inh: inconclusive; Lassa entry inh: inconclusive; AMA1 RON2 block: 6%

Results for CNCCCCOc1ccccc1-c1ccccc1 ?
AmpC no deterg: 1%; AmpC detergent: 0%; MARV entry inh: 7.1µM*; Lassa entry inh: inconclusive; AMA1 RON2 block: inconclusive

How did O=C(O)c1ccc2c(c1)C(=O)N([C@@H](Cc1ccc(O)cc1)C(=O)O)C2=O do in these assays?
AmpC no deterg: -2%; AmpC detergent: inconclusive

Screening results: PubChem BioAssay, National Center for Advancing Translational Sciences (NCATS)
